Among the data in PubChem BioAssay AID652054 (National Center for Advancing Translational Sciences (NCATS), 2013) are max response, negative = inhibition values, retold here.

Among all 360,000 compounds or so, about 9,100 (2.5%) were called active. About 4% were inconclusive and are not listed. What follows is part of a selection rich in actives, with near analogues and random picks from the rest. Values without a mark were called inactive. Cut-off read from the data, not from the text of the source: active = max response below about -50%; inconclusive = no clear call, values can overlap the other calls; inactive = above that.
% is set by controls: 0 for no effect and ±100 for the full control effect.

Chain of D(3) dopamine receptor (Homo sapiens) (P35462 whole entry, looked up): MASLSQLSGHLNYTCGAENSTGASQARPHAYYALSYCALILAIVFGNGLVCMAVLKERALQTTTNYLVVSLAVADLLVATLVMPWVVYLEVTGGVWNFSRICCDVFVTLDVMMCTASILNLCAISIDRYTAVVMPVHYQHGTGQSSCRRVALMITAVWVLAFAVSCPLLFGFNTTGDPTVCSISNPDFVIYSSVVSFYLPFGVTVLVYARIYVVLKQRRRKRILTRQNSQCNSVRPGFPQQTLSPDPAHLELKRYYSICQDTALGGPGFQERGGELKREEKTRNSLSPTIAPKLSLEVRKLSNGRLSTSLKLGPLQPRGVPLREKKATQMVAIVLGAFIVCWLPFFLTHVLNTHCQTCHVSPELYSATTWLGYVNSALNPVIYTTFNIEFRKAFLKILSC

The target in the assay is D(3) dopamine receptor (Homo sapiens) (UniProt P35462). Nature of the assay: qHTS of D3 Dopamine Receptor Antagonist: qHTS. Particulars: D3R cells, DiscoveRx beta-arrestin luminescence, antagonist mode; hits give low values. The procedure, abridged:
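Cells plated overnight at 1500 cells/well, then exposed to library compounds with dopamine controls for 90 minutes at 37 degrees C. DiscoveRx reagent added for 30–60 minutes at room temperature; luminescence read, quantitative HTS format.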
For orientation: qHTS replaces the single test concentration by a dilution series.
As to `O=C(O)c1cccc(NC(=O)c2cc(-c3cccc(Cl)c3)nc3ccccc23)c1`, the max response, negative = inhibition was 14.5%.
Turning to `O=c1[nH]c2ccccc2n1C1CCN(CCOc2ccccc2)CC1`, the max response, negative = inhibition was -110% (active).
To `Cc1ccc(C(=O)N2CCN(S(=O)(=O)N3CCOCC3)CC2)cc1` belongs -16.1%.
As for `CCCCN(C(C)=O)c1ccc2c(c1)C1CC2CCN1Cc1ccccc1` (stereo unspecified), the figure is -22%; as for `CN1CCC[C@@H]1CCO[C@](C)(c1ccccc1)c1ccc(Cl)cc1`, -107% (active).
As for `OC[C@@H]1CN(C2CCCC2)C[C@H](n2cnc3c(NC4CCC4)ncnc32)O1`, the figure is -7.86%; as for `CCOC(=O)CNC(=O)CSc1nnc(-c2cccc(OC)c2)n1CC`, 0%; as for `CCCCN(C)C(=O)C1CCN(Cc2ccccn2)CC1`, -26.1%.
With `Cc1c(C(=O)OC(C)C)sc(NC(=O)c2cccnc2)c1C#N`, the max response, negative = inhibition was -61.4% (active).
For the compound `Cc1cc2cc3c(cc2nc1SCC(=O)Nc1c(C)cccc1C)CCC3`, the max response, negative = inhibition was -74.6% (active).
To `CCOC(=O)CCC(=O)OCC(=O)NC(C)C1CC2CCC1C2` (stereo unspecified) belongs -55.1% (active).
As for `C=CCC[C@H](CCCCC)OC(=O)/C=C/[C@H](O)[C@@H](O)C[C@@H](O)CC=C`, the figure is -8.69%; as for `COc1ccc2[nH]c3c(c2c1)CCN1C(=O)C(CC(=O)NCCCN(C)C)C[C@H](C(=O)N2CCOCC2)[C@@]31CCC1CCCC1` (stereo partly specified), 37%; as for `COc1cc(OC)c(C(=O)NCc2ccc3c(c2)OCO3)cc1OC`, -7.32%.
To `O=C(COc1ccc(Cl)cc1[N+](=O)[O-])N1CCCCC1` belongs -5.15%.
Take `COc1ccc(CN2CC(C(=O)NCCN3CCN(c4ccccc4F)CC3)CC2=O)cc1` (stereo unspecified): the max response, negative = inhibition was -22.6%.
To `COc1ccc(CNC(=O)CN2CCC(n3nnc4cc(F)ccc43)CC2)cc1` belongs -83.8% (active); to `O=C(Nc1sc2c(c1C(=O)O)CCC2)c1ccccc1F`, -1.53%; to `Cc1ccc(Cn2cc(CN3CC(N4CCN(C)CC4)CS3(=O)=O)nn2)cc1` (stereo unspecified), -6.65%.
`OC[C@@H]1CN(Cc2ccc3c(c2)OCO3)C[C@H](n2cnc3c(NCc4ccco4)ncnc32)O1`: the max response, negative = inhibition was -5.45%.
As for `CCc1nc2c(OCC(=O)C(C)(C)C)cccn2c1N(C)C(=O)c1ccccc1F`, the figure is -24.2%; as for `O=C1NC(Cc2ccccc2)c2nc3ccc(Br)cc3c(=O)n2-c2cc3ccccc3cc21` (stereo unspecified), -0.847%; as for `COc1cc(F)ccc1-c1cc(C(=O)NCC2CCCCC2)[nH]n1`, -75.3% (active).
On to `COc1cc(NC(=O)c2cc(-c3ccc(F)cc3OC(C)C)n[nH]2)cc(OC)c1OC`, for which the max response, negative = inhibition is 6.57%.
As for `COc1ccccc1CNC(=O)c1cc(-c2cc(F)ccc2OC)n[nH]1`, the figure is 18.6%.
To `CC(=O)c1ccc(Nc2nc(C(N)c3ccccc3)cs2)cc1` (stereo unspecified) belongs 2.63%; to `C[C@@H]1CN([C@@H](C)CO)S(=O)(=O)c2ccc(-c3ccc(C(=O)N(C)C)cc3)cc2O[C@@H]1CN(C)Cc1ccccc1C(=O)O`, 16.1%.
To `COc1ccc(Cn2nnc3c(=O)[nH]c(C4CCN(C(=O)c5ccccc5Cl)CC4)nc32)cc1` belongs -22.4%.
Consider `COc1ccc(CN2CCC(c3nc4ccc(Cl)cc4[nH]3)CC2)cc1`, for which the max response, negative = inhibition is -101% (active).
For the compound `COc1ccc(F)c(-c2nc(CN3CCC(c4ccccc4)CC3)c(C)o2)c1`, the max response, negative = inhibition was -19.4%.
As for `S=C(NN=Cc1ccccn1)Nc1ccccn1`, the figure is -27%; as for `CCOc1ccc(NS(=O)(=O)c2ccc(C(=O)NCC(c3ccccc3OC)N3CCCC3)cc2)cc1` (stereo unspecified), -13.6%; as for `CCc1ccc(OC2(C)CCN(CCOc3ccc(C)cc3)C2)cc1` (stereo unspecified), -75% (active).
To `O=C(COC(=O)c1ccccc1)c1ccc2c(c1)OCCO2` belongs -5.24%; to `CCCNC(=O)C[C@@H]1CC[C@@H]2[C@H](COC[C@H](O)CN2C(=O)c2cc(Cl)cc(Cl)c2)O1`, 13.7%.
In the case of `COc1ccc(-c2ccc(C(=O)NCCN3CCOCC3)c3occc23)c(C)c1`, the max response, negative = inhibition was -78.2% (active).
As for `Nc1ncnc2c1ncn2[C@@H]1O[C@H](C(=O)NS(=O)(=O)c2c(Cl)nc3sccn23)[C@@H](O)[C@H]1O`, the max response, negative = inhibition is 24.3%.
As for `COc1cncc(-c2cnc3sc(NCCc4ccccn4)nn23)c1`, the figure is 60.8%.
To `CC(C)C1CC2=C(C(=O)OC(C)(C)O2)C(c2ccc(F)cc2)O1` (stereo unspecified) belongs -3.03%.
To `CCN1CCN(C(=O)c2cc3cc4ccc(OC)cc4nc3s2)CC1` belongs -89.5% (active); to `Cn1c(=O)[nH]c(=O)c2c1nc(N1CCN(C(c3ccccc3)c3ccccc3)CC1)n2CCO`, 6.48%; to `O=C(NCc1cccs1)c1ccc(Br)o1`, 11.4%.
Regarding `CC(Sc1nnc(-c2cccs2)n1C1CC1)C(=O)NCC1CCCO1` (stereo unspecified), the max response, negative = inhibition is 15.9%.
With `COc1ccc(C(CNC(=O)COc2ccccc2OC)N2CCCCC2)cc1` (stereo unspecified), the max response, negative = inhibition is -53.8% (active).
To `O=C(c1cc(S(=O)(=O)N2CCOCC2)ccc1Cl)N1CCOCC1` belongs -16%; to `CC(=O)Nc1cccc(-c2ccnc3c2CC(C)(C(=O)NCc2ccccc2)O3)c1` (stereo unspecified), 0%; to `Cc1ccc(C)c(N2CCN(S(=O)(=O)c3ccc4c(c3)oc(=O)n4C)CC2)c1`, 19.9%.
To `Cc1ccc(C(O)c2ncc(-c3ccccc3F)[nH]2)cc1F` (stereo unspecified) belongs -0.345%; to `O=C(CNC(=O)c1ccccc1)Oc1ccc([N+](=O)[O-])cc1`, -54.6% (active).
As for `C[N+](C)(C)CCNC(=O)c1c[nH]c2ccccc12`, the figure is 0%; as for `COc1cc2[nH]c(=O)n(CCC(=O)NC3CCN(Cc4ccccc4)CC3)c(=O)c2cc1OC`, -7.24%; as for `COc1ccc(S(=O)(=O)N(C)C)cc1NC(=O)COC(=O)c1n[nH]c2ccccc12`, 16%.
As for `CCOc1ccccc1OCCCNCc1ccccc1`, the max response, negative = inhibition is -58.9% (active).
To `CN1C[C@@H](CO)O[C@@H](n2cnc3c(N4CCN(CCO)CC4)ncnc32)C1` belongs 2.48%; to `COc1cccc(OC)c1C(=O)N1CCN(Cc2ccccc2F)CC1`, -6.64%.
As for `CN(Cc1ccccc1)C(=O)[C@@H]1CCCN1C(=O)[C@@H]1CCCN1C(=O)c1c(F)cccc1F`, the figure is -11.2%; as for `COc1ccc(NC(=O)C2(C)Cc3c(-c4cccc(NC(C)=O)c4)ccnc3O2)cc1OC` (stereo unspecified), 17.2%; as for `COc1ccc(Nc2cc(=O)oc3ccccc23)cc1`, -15.7%.
As for `CC(C)(C)N1C(=O)c2c(C(=O)OCc3ccccc3)[nH]c(-c3ccccc3)c2C1=O`, the figure is -3.03%; as for `CC(C)(C)C(=O)c1c(N)[nH]c(C(=O)c2ccccc2)c1-c1ccc(F)cc1`, 4.8%.
Turning to `CC(=O)c1ccc(Nc2nc(C(N)c3ccccc3Cl)cs2)cc1` (stereo unspecified), the max response, negative = inhibition was 0%.
As for `CCc1ccccc1NC(=S)N(CCN1CCCCCC1)Cc1ccco1`, the figure is -28.8%; as for `COc1ccc(Br)cc1/C=N/Nc1ccc(S(=O)(=O)Nc2ccccc2C(=O)O)cc1[N+](=O)[O-]`, -66% (active).
To `Oc1c(CN2CCN(c3ccc(F)cc3)CC2)cc(Cl)c2cccnc12` belongs -59.7% (active).
To `Cc1ccc(C(=O)NC(C)C(c2cccs2)N2CCOCC2)cc1C` (stereo unspecified) belongs -24.7%.
As for `CCC(CC)C(C(=O)NC1CCCC1)N1CCN(c2cc(C)nc3ccccc23)CC1` (stereo unspecified), the max response, negative = inhibition is 14.1%.
As for `Cc1cc(C)c2nc(N(CCN(C)C)C(=O)/C=C/c3cccs3)sc2c1`, the figure is -2.22%.
To `COc1ccc(S(=O)(=O)N2CCC(C(=O)NCCC(=O)Nc3ccccc3OC)CC2)cc1` belongs 23.8%; to `O=C(CN1CCOc2ccccc21)N1CCC(Cc2ccccc2)CC1`, 0%.
As for `C#CCOCCOCCOCCNc1nc(N2CCN(C(=O)[C@H](C(C)C)n3cc(CCO)nn3)CC2)nc(N2CCN(C(=O)[C@H](C(C)C)n3cc(CCO)nn3)CC2)n1`, the figure is 8.41%.
For the compound `COC(=O)C1(C(=O)OC)C[C@H](c2ccccc2)N(Cc2ccccc2OC)[C@@H]1c1ccccc1`, the max response, negative = inhibition was -25.4%.
To `CC[C@@H]1CC2=C(C(=O)OC(C)(C)O2)[C@@H](CC)O1` belongs 16.4%.
To `CN1CCn2cnc(C(=O)NCC(=O)OC(C)(C)C)c2C1=O` belongs -5.8%; to `COc1ccc2nc(-c3ccccn3)ccc2c1`, -12.3%.
As for `CCOC(=O)c1cnc(-n2nc(C)cc2C)nc1NNc1cc(C)nc(-c2ccccc2)n1`, the figure is -53.4% (active); as for `CC(=O)Nc1ccc2c3c(ccc([N+](=O)[O-])c13)CC2`, -18.8%.
On to `COCCNC(=O)C1CCCN(Cc2ccccc2Cl)CC1` (stereo unspecified), for which the max response, negative = inhibition was 57.8%.
On to `COc1cc2ccc(C(C)=O)c(O)c2cc1OC`, for which the max response, negative = inhibition was -9.5%.
To `CCOC(=O)N1CCN(S(=O)(=O)c2ccc(OC)cc2)CC1` belongs 3.43%; to `O=C(c1cc2ccccc2o1)N1CCN(Cc2ccccc2)CC1`, -77.4% (active); to `CN(CCO)C(=O)c1nc[nH]c1C(=O)N(C)Cc1ccccc1`, -16.2%.
As for `O=c1c2ccccc2ncn1CCCCOc1ccccc1F`, the figure is -15.9%; as for `CN(C(=O)CN1CCN(c2cc(-c3ccc(OCc4ccccc4)cc3)ncn2)CC1)c1ccccc1`, 49%; as for `COc1ccc(C(C)(NC(C)=O)c2nc(-c3ccc(S(C)(=O)=O)cc3)cs2)cc1` (stereo unspecified), 0.123%.
Take `CCCOc1ccc(F)cc1-c1cc(C(=O)Nc2ccc(F)cc2)[nH]n1`: the max response, negative = inhibition is 12.6%.
For `COc1ccc(/C=N/N=C/c2c[nH]c(=O)c(C#N)c2Nc2ccccc2)cc1`, the max response, negative = inhibition is 23.9%.
As for `COC(=O)[C@@]1(Sc2ccc(C)cc2)CC(=O)N(c2cccc(SC)c2)[C@@H]1c1ccccc1`, the figure is 3.45%; as for `CO[C@@H]1CN(C)C(=O)c2cc(NC(=O)Nc3cc(F)ccc3F)ccc2OC[C@H](C)N(C(=O)c2ccccn2)C[C@@H]1C`, -21.4%; as for `COc1ccccc1C(c1nnnn1C(C)(C)C)N1CCN(Cc2ccccc2)CC1` (stereo unspecified), -90.6% (active).
As for `COCCCNc1ccn2nc(-c3ccc(CC(C)C)cc3)cc2n1`, the figure is 31.5%.
To `CCOC(=O)c1c(NC(=O)COC(=O)c2ccc(S(=O)(=O)C(F)F)cc2)sc(C(=O)N(C)C)c1C` belongs 13%.
